# GLP-1R agonist = GLP-1 receptor (human) agonism | P43220 | HEK293 GLP-1R CRE-luciferase, luminescence, 4-6 h; cells express a hypersensitive GLP-1R form | Potency, µM (titrated, usually from 45.6 µM), for inactives: at the highest dose activation, actives largely listed as activators | 380,000 compounds, 0.007% hits; note: % of control where 0% means no effect
# Target sequence (P43220 whole entry, looked up): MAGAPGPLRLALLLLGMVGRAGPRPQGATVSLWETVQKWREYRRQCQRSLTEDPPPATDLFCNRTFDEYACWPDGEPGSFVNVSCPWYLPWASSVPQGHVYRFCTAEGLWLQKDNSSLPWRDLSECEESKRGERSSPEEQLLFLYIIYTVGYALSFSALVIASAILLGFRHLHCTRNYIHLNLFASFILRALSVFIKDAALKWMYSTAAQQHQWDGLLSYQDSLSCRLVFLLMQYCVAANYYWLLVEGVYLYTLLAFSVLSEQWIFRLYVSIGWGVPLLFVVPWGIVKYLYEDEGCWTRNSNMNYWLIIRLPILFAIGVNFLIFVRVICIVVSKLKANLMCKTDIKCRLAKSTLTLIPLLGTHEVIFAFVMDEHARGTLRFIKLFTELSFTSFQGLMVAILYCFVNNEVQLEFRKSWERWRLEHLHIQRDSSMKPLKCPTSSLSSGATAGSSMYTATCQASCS
# GLP1R inv ag = inverse agonists of human GLP-1 receptor; Potency, µM (titrated, usually from 38.3 µM), for the others: at the highest dose activity change, negative = inhibition, hits mostly inhibitors; 410,000 compounds, 1.6% hits; P43220; HEK293 GLP-1R CRE-luciferase, luminescence, 24 h; GLP-1R form is constitutively active; AID 624417; note: % is set by controls: 0 for no effect and ±100 for the full control effect; nearly all actives have a fitted effect of over 55% in size
#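 qHTS in 1536-well format: reporter HEK293 cells expressing constitutive GLP-1R activity in DMEM + 10% Nu serum, 24 hr with compounds at 37 deg C, luminescence read after 12 min with detection reagent.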
# HEK293 tox = cytotoxic in the GLP-1 receptor inverse agonist counter-screen; HEK293 cAMP-luciferase reporter cells, luminescence, 24 h; Potency, µM (doses to about 38.3 µM), for inactives: at the highest dose activity change, negative = inhibition, actives largely listed as inhibitors; 410,000 compounds, 0.13% hits; AID 624418;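 note: loss of luciferase light is scored as toxicity; % is set by controls: 0 for no effect and ±100 for the full control effect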
#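 1536-well qHTS counterscreen of the MLSMR; 200 cells/uL, 12 h pre-incubation, 23 nL cpd, 24 h at 37 deg C 5% CO2, luciferase detection reagent, 12 min RT, luminescence. Inhibition = undesired.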
# Integrin act MD = activates integrin-mediated alleviation for muscular dystrophy; alpha7betagal myoblasts, beta-gal FDG fluorescence, 48 h; Potency, µM (titrated, usually from 38.3 µM), for the others: at the top dose activation, actives largely listed as activators; 350,000 compounds, 0.064% hits; AID 624291;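 note: 100% = response of the positive control SU9516; nearly all actives have a fitted effect of over 60% in size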
#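 alpha7betagal+/- myoblasts (passage 13, 250/well) treated 48 h at 37C with compounds at 1:260 dilution of DMSO stock. Lysed, then beta-galactosidase activity read as FDG fluorescence (ex 480/em 540) after 30 min, with pre-read for autofluorescence.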
# BRCA1 expr act = BRCA1 expression activation; MCF7-BRCA1-FFLuc reporter, luminescence, 48 h; response scale: scaled: vehicle 0%, 10 µM genistein 100%; Potency, µM (highest dose often 46.1 µM), for the others: at the top dose activation, usual class: activators; 380,000 compounds, 1.1% hits; note: nearly all actives have a fitted effect of over 80% in size
#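 MCF7-BRCA1-FFLuc cells, 2000/well in phenol-red-free MEM, attached 2 h then treated 48 h at 37 C. Luciferase luminescence read 15 min after reagent; normalized to genistein maximum activation (10microM) and DMSO, concentration-response fitted.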
# An asterisk follows results filed as active; ? = inconclusive; · = no result given; [ ] = dose if it differs, or a comment. Only some compounds are listed: those with a hit (about 2.7% of all), similar ones and a draw of the others. Calls come from the whole dose curve; as a rule, active = well fitted curve in the direction sought with a large enough effect; inconclusive = small, poorly fitted or top-dose-only effect, or another doubt; inactive = no such curve, though single readings can be large; an effect the other way counts as inactive or inconclusive. Potency is the fitted concentration of half-maximal effect.
SMILES,GLP-1R agonist,GLP1R inv ag,HEK293 tox,Integrin act MD,BRCA1 expr act
CC(C)(C)c1ccc(OCC(=O)Nc2ccc(Cl)cc2C(=O)c2ccccc2)cc1,·,-4%,-11%,·,·
O=C(COc1ccc2ccccc2c1)N1CCN(Cc2c[nH]c3ccccc23)CC1,-2%,11µM*,-32%,-63%,-54%
Cc1ccc(NCc2cccn2-c2nnc(N3CCC(C(=O)NCc4ccc(OC(C)C)cc4)CC3)s2)cc1,·,10µM*,-16%,·,·
O=C(Nc1ccc2nc(SCC(=O)N3CCCc4ccccc43)sc2c1)c1cccc(F)c1,·,?,-15%,·,·
Fc1ccccc1CSc1ncnc2c1ncn2C1CCCO1 (centres undefined),?,?,-4%,-9%,3.5µM*
CCCCCCCCCCCCCCCCn1cc[n+](C)c1,-3%,7.1µM*,?,?,-77%
CCn1nc(-c2ccccc2)nc2c(=O)n(C)c(=O)nc1-2,-26%,5µM*,?,-61%,-91%
S=C(SSC(=S)N1CCCCC1)N1CCCCC1,-7%,·,·,·,·
Cc1cc(C)cc(OCC(O)CN2CCC(CN3C(=O)c4cccc5cccc(c45)C3=O)CC2)c1 (centres undefined),-2%,?,?,-54%,-48%
CCC(C)N1CCN(C(=O)COc2ccc3ccccc3c2)CC1 (centres undefined),7%,?,-9%,7%,0%
Cc1oc2ccc(OC(=O)N(C)C)cc2c1C(=O)OC(C)C,30%,-10%,6%,1%,-13%
CCOP(=O)(OCC)c1nc(-c2ccc(Br)cc2)oc1N1CCCCC1,13%,8.9µM*,1%,14%,-29%
CCC(=O)NC1=C(Cl)C(=O)C(NC(=O)CC)=C(Cl)C1=O,-11%,?,?,-62%,-76%
CNP(=O)(Oc1ccccc1)OC12CC3CC(CC(C3)C1)C2 (centres undefined),1%,-28%,-7%,10µM*,-15%
Clc1ccc2c(c1)C(OC1CN3CCC1CC3)c1ccccc1CS2 (centres undefined),-20%,2.8µM*,?,-62%,-69%
O=C1c2cccc3c(O)ccc(c23)C(=O)N1c1ccc(Cl)cc1,-6%,?,373%,-200%,-54%
O=C1CC(NC(=O)C(F)(F)F)=NN1c1ccccc1,-9%,2.5µM*,?,19%,-4%
CC[C@@H](C(=O)[C@@H](C)[C@@H](O)[C@H](C)CCc1ccc(C)c(O)c1C(=O)O)[C@H]1O[C@](CC)([C@H]2CC[C@](O)(CC)[C@H](C)O2)C[C@@H]1C,-11%,10µM*,10µM*,·,-74%
CCN(CC)c1ccc(/C=N/NC(=O)CNC(=O)C2COc3ccccc3O2)c(O)c1 (centres undefined),-8%,?,?,-2%,-84%
COc1cc(CCN)c(OC)cc1Br,-4%[96 µM],·,·,·,·
CCOc1ccc(NCc2cccn2-c2nnc(N3CCC(C(=O)NCc4ccc(C)cc4)CC3)s2)cc1,·,?,-1%,·,·
O=c1c2ccccc2nc(-c2ccccc2)n1-c1cccnc1,0%,-6%,-25%,3%,-9%
Cc1ccc(OCC(=O)N2CCN(C3CCC(c4ccccc4)CC3)CC2)cc1 (centres undefined),9%,11µM*,0%,4%,-18%
COc1cc(C2C3=C(COC3=O)Oc3cc4c(cc32)OCO4)ccc1O (centres undefined),24%,?,?,6%,-70%
CC(C)(O)C(=O)Nc1ccc([N+](=O)[O-])c(C(F)(F)F)c1,13%,-23%,0%,·,-10%
SMILES,GLP-1R agonist,GLP1R inv ag,HEK293 tox,Integrin act MD,BRCA1 expr act
CC(=O)Nc1ccc(OC(=O)N2CCN(/[N+]([O-])=N/Oc3ccc([N+](=O)[O-])cc3[N+](=O)[O-])CC2)cc1,·,·,·,·,-45%
COc1ccc(C(=O)NCCn2cc(SCc3ccc(C(F)(F)F)cc3)c3ccccc32)cc1OC,-1%,?,2%,·,-65%
COc1ccc(CN2CCN(C(=O)COc3ccc4ccccc4c3)CC2)c(OC)c1,-1%,10µM*,-4%,0%,-13%
O=C(COc1ccc(Cl)cc1)N(c1ccccc1Cl)C1CN2CCC1CC2 (centres undefined),1%,2.5µM*,?,-38%,-102%
O=C(c1ccc2nsnc2c1)N1CCN(c2ccc([N+](=O)[O-])cc2)CC1,-2%,-25%,?,-57%,-39%
COc1ccc(CCNC(=O)N2c3ccccc3Sc3ccccc32)cc1,7%,7.9µM*,-18%,-31%,-87%
Cc1ccc(NC(=O)c2ccccc2NS(=O)(=O)c2ccc(Cl)s2)cc1S(=O)(=O)N1CCOCC1,-4%,?,?,-16%,-68%
CCOc1cc(CNC(C)(C)CO)cc(Br)c1OCc1ccc(Cl)cc1Cl,-16%,5µM*,?,-56%,-5%
COc1ccc(NC(=O)CN(c2ccc([N+](=O)[O-])cc2)S(=O)(=O)c2ccccc2)cc1,3%,6.3µM*,?,2%,-79%
CS(=O)(=O)c1sc(C#N)c2c1C(=O)CC(c1ccccc1)C2 (centres undefined),-10%,?,11µM*,?,-91%
CN1CCN(CCOC2c3ccccc3CSc3ccc(Cl)cc32)CC1 (centres undefined),5%,?,?,-27%,-71%
O=C(Nc1ccc(Cl)c(C(F)(F)F)c1)c1ccc2c(c1)CCN2S(=O)(=O)c1ccccc1,·,5µM*,-24%,·,·
CN(C)C(=O)O/N=C(\N)COc1ccc(C(C)(C)C)cc1,-9%,?,3.2µM*,21%,-94%
ClC1=C(Cl)[C@]2(Cl)[C@@H]3[C@@H]4C[C@@H]([C@H]5O[C@@H]45)[C@@H]3[C@@]1(Cl)C2(Cl)Cl,13%[96 µM],·,·,·,·
COc1cc(C2c3cc4c(cc3CC3COC(=O)C32)OCO4)cc(OC)c1OC (centres undefined),20%,0.28µM*,?,-4%,-47%
Clc1ccccc1CNC1CN2CCC1CC2 (centres undefined),-2%,2%,-6%,8%,59%
CN1CC=C(/C=C/c2ccc(-c3ccccc3)cc2)CC1,-7%,?,-1%,-63%,8.9µM*
Cc1ccccc1C(c1ncccc1C)N(C)C(=O)C1CCN(CCOc2ccc(Cl)cc2Cl)CC1 (centres undefined),-11%,?,10µM*,·,-73%
CNC(=O)Oc1cccc2ccccc12,13%,9%,4%,-20%,7%
CC(C)(C)OC(=O)N(CCc1ccccc1)Cc1ccc(OCc2cccc(NC(=O)c3ccccc3)c2)cc1,6%,7.9µM*,3%,9%,-32%
